Reference: publication PMC4336329 (PLoS ONE, 2015)
The whole screen tested about 310,000 compounds, of which about 14,000 (4.5%) showed an effect of 50% or more. Effects have a minus sign here. What follows is part of a selection rich in strong results, with near analogues and random picks from the rest.

Biological target: human ether-à-go-go-related gene (hERG) potassium channel (human, UniProt Q12809)
Assay: primary screen, population patch clamp on CHO cells stably expressing hERG; higher = less effect of the substance
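Also: peak tail current of the secondary pulse compared with the same well before compound.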

human ether-à-go-go-related gene (hERG) potassium channel, sequence (Q12809 whole entry, looked up): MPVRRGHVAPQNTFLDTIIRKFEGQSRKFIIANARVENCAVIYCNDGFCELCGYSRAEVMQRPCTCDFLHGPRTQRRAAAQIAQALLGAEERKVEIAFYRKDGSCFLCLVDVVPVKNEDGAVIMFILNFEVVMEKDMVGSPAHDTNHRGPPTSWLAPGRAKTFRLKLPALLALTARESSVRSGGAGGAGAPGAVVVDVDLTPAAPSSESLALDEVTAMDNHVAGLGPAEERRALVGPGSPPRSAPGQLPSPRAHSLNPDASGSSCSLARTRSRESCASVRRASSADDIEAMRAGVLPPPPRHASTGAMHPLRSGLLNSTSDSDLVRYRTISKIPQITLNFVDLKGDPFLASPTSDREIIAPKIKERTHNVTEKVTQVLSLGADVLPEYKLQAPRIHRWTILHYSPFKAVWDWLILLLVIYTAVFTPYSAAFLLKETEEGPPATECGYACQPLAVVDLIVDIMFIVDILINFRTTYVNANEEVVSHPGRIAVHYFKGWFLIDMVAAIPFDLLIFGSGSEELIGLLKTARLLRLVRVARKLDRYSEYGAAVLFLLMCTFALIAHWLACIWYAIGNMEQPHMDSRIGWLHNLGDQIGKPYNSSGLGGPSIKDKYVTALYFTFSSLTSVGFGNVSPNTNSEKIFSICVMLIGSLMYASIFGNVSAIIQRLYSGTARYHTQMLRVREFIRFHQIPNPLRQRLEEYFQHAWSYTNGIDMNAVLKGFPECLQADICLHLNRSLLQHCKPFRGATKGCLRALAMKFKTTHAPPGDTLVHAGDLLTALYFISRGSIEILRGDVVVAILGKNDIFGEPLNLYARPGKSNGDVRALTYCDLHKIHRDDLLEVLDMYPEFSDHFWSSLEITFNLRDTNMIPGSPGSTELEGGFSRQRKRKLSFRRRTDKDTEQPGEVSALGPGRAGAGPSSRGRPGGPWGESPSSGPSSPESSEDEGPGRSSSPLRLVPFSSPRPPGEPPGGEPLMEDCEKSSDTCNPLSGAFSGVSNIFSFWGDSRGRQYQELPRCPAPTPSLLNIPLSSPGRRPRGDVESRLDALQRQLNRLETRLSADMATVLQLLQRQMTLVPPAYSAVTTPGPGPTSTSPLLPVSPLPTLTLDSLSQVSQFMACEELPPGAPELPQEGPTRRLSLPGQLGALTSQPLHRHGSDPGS

Structure (SMILES)	hERG current change (%, negative = inhibition) at 10uM [%]
COc1ccc(-c2[nH]ncc2CN(C)Cc2cccnc2)c(F)c1	-1.66
CCOC(=O)c1c[nH]c2ccc3ccccc3c2c1=O	13
O=C(NC1CCCCCC1)c1ccc2c(=O)n3c(nc2c1)CCCCC3	-51
ClCCCc1cn(C[C@H]2CC[C@@H]([C@@H]3CC[C@H](Cn4cc(CCCCl)nn4)O3)O2)nn1	-33.6
Cc1ccc(NS(=O)(=O)c2ccc3[nH]c(=O)[nH]c3c2)cc1	21
CCC(C)c1ccc(NC(=O)CSc2nncn2N)cc1 (stereo not drawn)	-27.5
COc1ccccc1NC(=O)CSc1nc2ccccc2c(=O)n1CC1CCCO1 (stereo not drawn)	2.49
CCOC(=O)C1CCCN(CCC(=O)Nc2ccccc2)C1.Cl (stereo not drawn)	-9.04
C=CCNC(=O)CSc1n[nH]c(-c2cc(Cl)ccc2OC)n1	8.25
CC(C)c1ccc(NC(=S)NC2CCN(Cc3ccccc3)CC2)cc1	-17.4
COc1ccc(C(=O)/C=C/NCc2ccc(F)cc2)cc1OC	-65
CC(C)Oc1cccc(C(=O)C2CCCN(C3CCOCC3)C2)c1 (stereo not drawn)	-10.5
O=C(c1ccc(Cn2cc(Br)cn2)cc1)N1CCN(c2ccccc2)CC1	-57.4
CCOc1ccc(-c2nc(C#N)c(N3CCN(C)CC3)o2)cc1	-32.5
CCC(OCC(O)CN1CCCCC1)c1ccccc1.Cl (stereo not drawn)	16.9
O=C(CSc1nnc(-c2ccncc2)n1Cc1ccco1)Nc1ccccc1Cl	-36.3
COC(=O)c1[nH]c2ccc(Cl)cc2c1NC(=O)C1CC1	17.1
COC(=O)C1C(=O)C=C(Nc2ccc(F)cc2F)CC1c1ccccc1 (stereo not drawn)	-16.9
Cn1c(=O)[nH]c(=O)c2c1nc(N1CCNCC1)n2Cc1cccc2ccccc12	-16.4
COc1ccc(S(=O)(=O)N2CCN(Cc3cccc([N+](=O)[O-])c3)CC2)cc1	-87.4
CCOC(=O)c1c(C)sc2c1N(C(=O)CN1CCOCC1)c1cc(Cl)ccc1S2	-21.5
COCC(C)NC(=O)CSc1ncnc2sc(-c3ccccc3)cc12 (stereo not drawn)	-10.1
CCn1c(SCC(=O)N2CCc3ccccc32)nnc1-c1ccncc1	-7.04

Structure (SMILES)	hERG current change (%, negative = inhibition) at 10uM [%]
CCN1C[C@]2(COC)CC[C@H](OC)[C@@]34C1[C@]1(OCO[C@@]15C[C@H](OC)[C@H]1C[C@@H]3[C@@H]5[C@H]1OC)[C@@H](O)[C@H]24	10.5
O=S(=O)(c1cccc(-c2cn3cc(Cl)ccc3n2)c1)N1CCOCC1	-23.1
COc1ccc(Cc2noc(CN3CCCN(Cc4ccc(F)cc4)CC3)n2)cc1OC	-60.8
Cc1ccc(-c2nc(N(C)C3CCN(C)CC3)c3ccccc3n2)cc1	-24.4
Cc1cccc(CCN2C(N(C)C)=NC[C@@H]2C)c1	-7.74
CCOc1ccc(NC(=O)CCN2CCN(c3ccccc3F)CC2)cc1	-20.2
CCCCN(C)C(=O)CSc1nc(NCc2ccc(OC)cc2)c2ccccc2n1	-71
O=C(COc1ccc(Br)cc1CO)Nc1ccccc1	-10.4
Brc1cc2c(cc1Br)OCCOCCOCCO2	-11.5
CCOC(=O)C1CCCN(CCC(=O)Nc2ccc3c(c2)CCC3)C1 (stereo not drawn)	-50.4
COC(=O)c1ccc2c(c1)C(=O)/C(=C/c1ccc(O)cc1)O2	18.2
COc1ccc(C(=O)/C=C/Nc2c(C)n(C)n(-c3ccccc3)c2=O)c(OC)c1	0.857
Cc1ccc(OCC(=O)N2CCc3ccccc3C2)cc1	-3.37
COc1cc(C(=O)OCCCN(C)C)cc(OC)c1OC.Cl	4.69
CCN(CC)CC#CCC(O)(c1ccccc1)C1CCCC1.Cl (stereo not drawn)	-11.7
CCOc1ccc2nc(C)cc(C(=O)O)c2c1	-2.09
Cl.O=C(CCN1CCCCC1)c1ccc2c(c1)OCCO2	4.82
N#C/C(=C\c1ccccc1)C(=O)NC1CC1	11.3
COc1cccc(CNC(=O)C23CN(Cc4ccccc4)CC2C(c2ccc([N+](=O)[O-])cc2)=NO3)c1 (stereo not drawn)	-52.1
[Br-].c1ccc(Cn2c(-c3ccccc3)c[n+]3c2SCCC3)cc1	-70.9
COCC(=O)Nc1ccc(S(=O)(=O)Nc2ccccn2)cc1	17.8
N#Cc1ccccc1Sc1ccccc1C(=O)NCC(c1ccco1)N1CCCCC1 (stereo not drawn)	-19
